# ChEMBL document CHEMBL3988442, “University of Dundee, Small-Polar-MMV Screening Library” (2021)
# For some assays here: Results with a measured potency or affinity are listed apart.
# Tests used:
# Design in all cases: scale not given: direction of the effect not stated beside the values
# [1] = target: Protein translocase subunit SecA (Escherichia coli (strain K12)) (UniProt P10408); assay: Assay to Identify E. coli SecA ATPase Inhibitors; format: functional; settings: 30 µM
# [2] = target: T1, Ubiquitin-activating enzyme e1, putative (Leishmania donovani (strain BPK282A1)) (UniProt E9BSI1); assay: Leishmania donovani Ubiquitin Activating Enzyme (LdE1); format: functional; settings: 30 µM
# T1 sequence (whole entry): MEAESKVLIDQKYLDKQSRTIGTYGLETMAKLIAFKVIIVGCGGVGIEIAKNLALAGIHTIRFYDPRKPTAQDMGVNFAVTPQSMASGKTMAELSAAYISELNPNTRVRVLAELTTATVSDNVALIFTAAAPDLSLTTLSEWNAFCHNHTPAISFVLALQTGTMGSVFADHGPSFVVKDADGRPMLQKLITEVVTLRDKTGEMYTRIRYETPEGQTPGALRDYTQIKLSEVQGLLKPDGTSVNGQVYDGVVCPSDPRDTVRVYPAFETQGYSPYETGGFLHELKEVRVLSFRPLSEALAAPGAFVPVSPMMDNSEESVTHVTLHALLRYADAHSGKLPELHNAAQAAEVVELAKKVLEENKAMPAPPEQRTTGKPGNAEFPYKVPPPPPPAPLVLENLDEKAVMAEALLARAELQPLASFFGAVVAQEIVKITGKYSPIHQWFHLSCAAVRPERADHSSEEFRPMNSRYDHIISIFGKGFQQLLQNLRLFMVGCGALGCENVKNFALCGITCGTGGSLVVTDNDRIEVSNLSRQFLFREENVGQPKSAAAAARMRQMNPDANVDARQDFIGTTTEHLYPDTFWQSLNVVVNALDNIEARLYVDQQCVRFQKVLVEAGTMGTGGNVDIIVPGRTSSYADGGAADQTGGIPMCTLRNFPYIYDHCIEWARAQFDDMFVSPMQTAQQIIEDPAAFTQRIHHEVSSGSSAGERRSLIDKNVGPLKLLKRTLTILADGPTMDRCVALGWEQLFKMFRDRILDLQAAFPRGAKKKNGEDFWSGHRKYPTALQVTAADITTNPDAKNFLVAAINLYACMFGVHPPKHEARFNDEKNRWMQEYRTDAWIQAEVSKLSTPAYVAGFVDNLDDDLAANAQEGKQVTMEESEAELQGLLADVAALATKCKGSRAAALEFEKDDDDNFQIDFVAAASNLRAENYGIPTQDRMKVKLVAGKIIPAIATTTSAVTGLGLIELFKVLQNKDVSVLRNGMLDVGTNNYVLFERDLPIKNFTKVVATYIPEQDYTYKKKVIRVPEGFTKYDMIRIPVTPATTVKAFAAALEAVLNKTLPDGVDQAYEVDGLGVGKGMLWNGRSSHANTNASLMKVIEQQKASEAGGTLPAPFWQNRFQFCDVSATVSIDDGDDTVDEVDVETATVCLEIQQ
# [3] = target: AMP-activated protein kinase, AMPK (Homo sapiens) (UniProt P54646+O43741+P54619+Q9UGJ0+Q9Y478+Q13131+Q9UGI9); assay: AMP-dependent Kinase enzyme assay. An in vitro enzyme assay that detects ADP turnover that is directly proportional to AMPK activity. This uses naive AMPK that is activated during the assay with MK-8722; format: functional; settings: 30 µM
# [4] = target: Sialic acid-binding Ig-like lectin 9 (Homo sapiens) (UniProt Q9Y336); assay: Hs-Siglec9 ALPHAscreen SOP 20170721; settings: 10 µM
# Trypanosoma cruzi = assay: Trypanosoma cruzi phosphomannomutase and mannose-1-phosphate guanylyltransferase assay; format: functional; settings: 10 µM
# [5] = target: T2, Arginase-2, mitochondrial (Homo sapiens) (UniProt P78540); assay: in vitro enzyme assay to detect the production of urea directly proportional to the activity of Arginase II; format: functional; settings: 33.3 µM; also: in the data most compounds retested in dose-response had high values
# T2 sequence (whole entry): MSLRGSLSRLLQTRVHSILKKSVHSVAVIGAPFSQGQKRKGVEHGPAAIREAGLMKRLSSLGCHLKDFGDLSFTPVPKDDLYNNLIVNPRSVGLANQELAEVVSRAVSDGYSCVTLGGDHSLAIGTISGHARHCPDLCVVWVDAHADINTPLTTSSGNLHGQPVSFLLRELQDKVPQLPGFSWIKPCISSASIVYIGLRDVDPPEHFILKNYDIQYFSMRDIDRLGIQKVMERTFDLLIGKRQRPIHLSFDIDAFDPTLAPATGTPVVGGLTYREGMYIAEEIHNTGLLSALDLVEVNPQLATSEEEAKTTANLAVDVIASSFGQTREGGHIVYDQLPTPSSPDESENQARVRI
# [6] = target: T3, Proteasome subunit beta (Trypanosoma cruzi) (UniProt O96673); assay: Trypanosoma cruzi proteasome chymotrypsin-like activity (TcProtChymo) assay.; also: in the data most compounds retested in dose-response had high values; format: functional; settings: 9.37 µM
# T3 sequence (whole entry): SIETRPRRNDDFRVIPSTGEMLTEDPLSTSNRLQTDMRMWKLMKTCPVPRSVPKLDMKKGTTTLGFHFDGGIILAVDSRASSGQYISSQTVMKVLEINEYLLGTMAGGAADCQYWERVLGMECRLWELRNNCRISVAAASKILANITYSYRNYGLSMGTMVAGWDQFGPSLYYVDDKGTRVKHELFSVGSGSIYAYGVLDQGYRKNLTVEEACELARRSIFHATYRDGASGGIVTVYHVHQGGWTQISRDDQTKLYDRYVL
# Homo sapiens = species: Homo sapiens; assay: To identify inhibition of the IFN signalling (Jak-Stat) pathway via expression of an eGFP reporter gene under the control of an IFN-stimulated response element (ISRE) containing MxA promoter.; format: functional; settings: 30 µM
# [7] = target: T4, Tyrosyl-tRNA synthetase, putative (Trypanosoma cruzi (strain CL Brener)) (UniProt Q4DSP6); assay: Trypanosoma cruzi tyrosyl tRNA synthetase (TcYRS) _High Tyrosine SOP; format: functional; settings: 30 µM; also: in the data most compounds retested in dose-response had high values
# T4 sequence (whole entry): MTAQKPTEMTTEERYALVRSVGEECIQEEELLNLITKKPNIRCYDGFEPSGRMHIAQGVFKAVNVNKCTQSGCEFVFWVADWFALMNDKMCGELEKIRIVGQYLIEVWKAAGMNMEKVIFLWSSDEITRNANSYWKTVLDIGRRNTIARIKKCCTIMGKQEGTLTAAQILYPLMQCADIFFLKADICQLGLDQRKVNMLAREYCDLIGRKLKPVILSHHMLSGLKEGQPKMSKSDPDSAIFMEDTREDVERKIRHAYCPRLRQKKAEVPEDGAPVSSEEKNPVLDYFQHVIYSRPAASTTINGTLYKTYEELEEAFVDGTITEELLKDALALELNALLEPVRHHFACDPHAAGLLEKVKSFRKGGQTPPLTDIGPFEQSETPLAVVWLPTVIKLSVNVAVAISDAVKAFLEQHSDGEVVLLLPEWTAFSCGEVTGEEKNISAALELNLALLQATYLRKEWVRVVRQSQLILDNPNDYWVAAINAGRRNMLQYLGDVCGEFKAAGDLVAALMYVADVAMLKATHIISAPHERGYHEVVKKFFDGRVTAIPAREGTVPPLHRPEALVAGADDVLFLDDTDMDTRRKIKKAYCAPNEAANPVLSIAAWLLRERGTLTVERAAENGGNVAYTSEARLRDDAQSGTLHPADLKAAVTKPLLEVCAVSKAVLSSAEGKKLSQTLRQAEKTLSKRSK
# [8] = target: T4, Tyrosyl-tRNA synthetase, putative (Trypanosoma cruzi (strain CL Brener)); assay: Trypanosoma cruzi tyrosyl tRNA synthetase (TcYRS) SOP; format: functional; settings: 30 µM
# [9] = target: Chromo domain-containing protein 1 (Saccharomyces cerevisiae (strain ATCC 204508 / S288c) (Baker's yeast)) (UniProt P32657); assay: ScCHD-1 Enzyme Inhibition Assay; format: functional; settings: 30 µM; also: in the data most compounds retested in dose-response had high values
# Chain of Chromo domain-containing protein 1 (Saccharomyces cerevisiae (strain ATCC 204508 / S288c) (Baker's yeast)) (P32657 whole entry, the tested form may be a part): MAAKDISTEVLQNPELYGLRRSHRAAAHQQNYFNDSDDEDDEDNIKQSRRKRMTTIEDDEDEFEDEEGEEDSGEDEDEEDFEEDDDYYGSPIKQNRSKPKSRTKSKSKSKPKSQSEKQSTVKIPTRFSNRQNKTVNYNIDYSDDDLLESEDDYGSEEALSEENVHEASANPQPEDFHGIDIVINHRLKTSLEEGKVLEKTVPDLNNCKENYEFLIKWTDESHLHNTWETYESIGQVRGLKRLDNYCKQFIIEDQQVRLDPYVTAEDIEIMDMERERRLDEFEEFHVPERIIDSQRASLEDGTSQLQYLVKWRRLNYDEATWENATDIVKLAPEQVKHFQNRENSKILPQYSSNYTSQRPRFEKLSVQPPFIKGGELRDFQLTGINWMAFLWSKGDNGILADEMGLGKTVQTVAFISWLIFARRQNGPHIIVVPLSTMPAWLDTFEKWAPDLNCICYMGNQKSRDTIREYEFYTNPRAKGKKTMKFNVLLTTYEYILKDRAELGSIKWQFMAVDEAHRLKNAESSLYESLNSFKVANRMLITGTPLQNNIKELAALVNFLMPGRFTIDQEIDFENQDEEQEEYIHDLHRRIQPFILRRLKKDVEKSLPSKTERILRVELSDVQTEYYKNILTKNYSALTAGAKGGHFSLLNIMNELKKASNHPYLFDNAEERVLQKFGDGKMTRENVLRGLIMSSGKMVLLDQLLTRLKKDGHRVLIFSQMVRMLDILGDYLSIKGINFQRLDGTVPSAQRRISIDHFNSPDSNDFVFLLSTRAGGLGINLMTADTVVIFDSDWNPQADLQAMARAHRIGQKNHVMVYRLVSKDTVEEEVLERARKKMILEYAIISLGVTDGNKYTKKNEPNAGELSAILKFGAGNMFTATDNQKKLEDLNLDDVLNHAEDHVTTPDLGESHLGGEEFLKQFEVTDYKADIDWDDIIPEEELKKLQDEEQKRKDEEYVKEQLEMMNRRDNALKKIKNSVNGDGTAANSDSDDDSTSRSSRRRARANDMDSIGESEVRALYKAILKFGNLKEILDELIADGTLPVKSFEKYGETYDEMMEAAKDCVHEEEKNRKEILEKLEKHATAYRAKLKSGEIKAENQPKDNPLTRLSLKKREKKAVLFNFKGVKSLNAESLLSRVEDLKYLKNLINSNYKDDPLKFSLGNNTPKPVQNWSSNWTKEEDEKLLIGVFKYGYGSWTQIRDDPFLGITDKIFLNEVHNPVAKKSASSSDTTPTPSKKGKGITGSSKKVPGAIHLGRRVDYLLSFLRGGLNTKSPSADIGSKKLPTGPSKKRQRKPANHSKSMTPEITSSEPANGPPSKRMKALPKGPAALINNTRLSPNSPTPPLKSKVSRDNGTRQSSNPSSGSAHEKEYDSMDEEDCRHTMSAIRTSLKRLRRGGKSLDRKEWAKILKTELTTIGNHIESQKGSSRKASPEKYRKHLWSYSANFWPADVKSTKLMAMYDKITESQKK
# Chain of Protein translocase subunit SecA (Escherichia coli (strain K12)) (P10408 whole entry): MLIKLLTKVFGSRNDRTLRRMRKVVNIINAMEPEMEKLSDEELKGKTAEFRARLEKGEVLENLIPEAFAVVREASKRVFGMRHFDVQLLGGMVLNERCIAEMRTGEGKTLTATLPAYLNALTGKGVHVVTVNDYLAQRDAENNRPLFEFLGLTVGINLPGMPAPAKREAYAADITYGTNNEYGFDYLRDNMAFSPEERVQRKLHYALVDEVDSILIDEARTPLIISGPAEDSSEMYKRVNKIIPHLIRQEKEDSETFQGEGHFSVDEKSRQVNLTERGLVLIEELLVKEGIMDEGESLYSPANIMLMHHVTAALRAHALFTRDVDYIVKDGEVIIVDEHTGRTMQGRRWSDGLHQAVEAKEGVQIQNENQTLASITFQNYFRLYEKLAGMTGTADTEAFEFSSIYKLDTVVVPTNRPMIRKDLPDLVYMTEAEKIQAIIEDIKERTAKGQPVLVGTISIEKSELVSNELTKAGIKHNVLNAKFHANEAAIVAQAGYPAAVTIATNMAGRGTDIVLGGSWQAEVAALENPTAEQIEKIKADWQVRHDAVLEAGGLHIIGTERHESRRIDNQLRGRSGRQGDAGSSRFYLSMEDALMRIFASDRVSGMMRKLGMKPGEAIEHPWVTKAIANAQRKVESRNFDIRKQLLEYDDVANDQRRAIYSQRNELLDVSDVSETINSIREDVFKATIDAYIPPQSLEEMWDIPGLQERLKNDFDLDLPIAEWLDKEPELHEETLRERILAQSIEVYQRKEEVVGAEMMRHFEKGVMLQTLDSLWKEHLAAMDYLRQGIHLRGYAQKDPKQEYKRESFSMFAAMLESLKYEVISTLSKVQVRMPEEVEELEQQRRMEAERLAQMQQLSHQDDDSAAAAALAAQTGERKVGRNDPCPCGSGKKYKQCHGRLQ
# Chain of Sialic acid-binding Ig-like lectin 9 (Homo sapiens) (Q9Y336 whole entry): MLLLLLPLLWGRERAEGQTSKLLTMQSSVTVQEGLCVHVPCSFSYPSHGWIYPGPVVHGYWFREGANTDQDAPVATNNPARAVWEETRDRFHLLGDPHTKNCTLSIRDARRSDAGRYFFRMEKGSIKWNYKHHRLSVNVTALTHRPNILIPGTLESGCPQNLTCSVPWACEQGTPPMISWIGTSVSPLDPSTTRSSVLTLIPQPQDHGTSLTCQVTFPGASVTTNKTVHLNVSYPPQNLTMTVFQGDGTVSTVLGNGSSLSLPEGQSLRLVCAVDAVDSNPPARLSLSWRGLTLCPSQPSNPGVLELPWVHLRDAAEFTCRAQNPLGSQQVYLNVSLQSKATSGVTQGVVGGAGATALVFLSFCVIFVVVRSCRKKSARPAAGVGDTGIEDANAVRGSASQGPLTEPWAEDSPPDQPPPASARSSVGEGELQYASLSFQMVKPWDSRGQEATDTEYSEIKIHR
Compound,Percent Effect [1],Percent Effect [2],Percent Effect [3],Percent Effect [4],Percent Effect (Trypanosoma cruzi),Percent Effect [5],Percent Effect [6],Percent Effect (Homo sapiens),Percent Effect [7],Percent Effect [8],Percent Effect [9]
CCc1nc(CN2CCN(c3ncnc4cc(F)ccc34)CC2)no1,-8.93%,0%,-0.509%,2.81%,-3.44%,0%,9.65%,75.3%,-3.23%,-6.17%,1.03%
O=C(c1ncccn1)N1C[C@H]2CCC[C@@]2(COCc2ccncc2)C1,-1.29%,23.4%,-4.05%,-10.3%,4.63%,4.52%,13.9%,11.8%,3.17%,14.1%,-11.1%
CCOc1cccc2c1OCC(C(=O)NS(=O)(=O)c1ccc(Cl)cc1)=C2,-8.58%,-2.7%,102%,7.55%,-5%,-5.61%,-2.52%,18.9%,-23.1%,-33.3%,-6.64%
CC(C)C1CN(C(=O)c2ccc(C(N)=O)cc2)CCS1 (configuration not stated),-4.2%,5.2%,1.75%,3.92%,-6.2%,-4.14%,6.49%,6.03%,2.15%,6.17%,0.585%
CC(NC(=O)N(C)Cc1ccsc1)c1ccc2c(c1)OCO2 (configuration not stated),-2.79%,10.5%,5%,4.83%,9.59%,-4.21%,11%,1.31%,4.41%,19.5%,-8.55%
O=S(=O)(N1CCCCC1)N1CCc2nc(C3CCNCC3)ncc2C1,-2.16%,-4.05%,0.892%,4.08%,-1.78%,-3.94%,12.8%,5.01%,3.23%,1.3%,-20.6%
OC1CCN(Cc2cc3c(cc2Br)OCCO3)CC1,-3.08%,4.17%,1.37%,-5.64%,-7.68%,4.42%,0.526%,-3.8%,1.05%,2.56%,-1.21%
CCCc1n[nH]c(C2CN(CCCOc3ccccc3)CCO2)n1 (configuration not stated),-5.86%,1.27%,7.41%,1.64%,-1.74%,1.5%,-1.03%,2.3%,4.17%,7.59%,13.9%
COCC1CCN(c2cc(C3CN(C)CCO3)nc(C)n2)CC1 (configuration not stated),-3.57%,-5.33%,6.9%,-0.404%,-1.77%,0.233%,2.38%,6.27%,-1.06%,-3.85%,9.94%
Cn1cccc1CNC(=O)N(CCO)C1CCCc2ccccc21 (configuration not stated),-4.61%,-5.26%,-1.52%,0.538%,3.8%,-14.2%,2.01%,1.76%,2.13%,0%,-9.55%
COc1ccc2cc(C(=O)N3CCCCC3CC(N)=O)[nH]c2c1 (configuration not stated),-4.78%,15.6%,7.25%,13.8%,-0.187%,-3.56%,5.57%,-10.4%,5.83%,12.2%,-4.84%
Cc1ccc(CNCc2nnc3n2CCCC3C(F)(F)F)o1 (configuration not stated),-2.71%,5.33%,2.9%,-7.37%,-6.13%,-3.12%,8.54%,11.4%,0.546%,3.7%,-5.76%
CC(C#N)CSc1ccccc1NCC(=O)Nc1ccc(F)cc1 (configuration not stated),-7.84%,-5.48%,17.1%,-9.84%,-3.33%,1.82%,6.39%,3.15%,-8.6%,-10%,-0.597%
Cc1cccc(-c2nc(CN3CCc4c(ncn4C)C3)no2)c1,-6.97%,2.6%,-1.39%,-3.74%,-7.12%,0.356%,2.7%,21.7%,-0.971%,-2.44%,-2.23%
NC(=O)C1CCCN1Cc1cccc(NC(=O)c2ccsc2)c1 (configuration not stated),-3.24%,13.3%,0.719%,13.7%,3.6%,10.4%,20.2%,11.8%,10.4%,18.5%,-10.5%
Cc1cc2c(=O)n3c(nc2s1)CCN(C(=O)c1cnn(C)c1C)CC3,-6.2%,-17.6%,6.62%,5.04%,1.98%,-6.26%,9.83%,13%,5.38%,11.7%,-18.8%
CN(CCn1cccn1)S(=O)(=O)N1CCCC1c1ccco1 (configuration not stated),1.7%,-5.41%,-2.17%,-0.333%,-5.48%,9.43%,-3.05%,13.8%,-0.99%,-6.1%,3.02%
NS(=O)(=O)CCNC(=O)c1nnn(-c2ccccc2)c1C1CC1,0.0352%,2.7%,0.144%,-1.59%,-8.4%,2.92%,12.1%,1.92%,4.95%,6.1%,-4.86%
CCc1noc(CN2CCCN(C(N)=O)CC2)n1,-0.23%,0%,5.45%,11.3%,-6.7%,4.94%,5.98%,21.4%,-1.48%,-8.86%,-6.21%
CCc1n[nH]c(C2CN(C(=O)c3cc4c(s3)CCCC4)CCO2)n1 (configuration not stated),-1.02%,20.2%,0.0672%,-4.74%,-6.33%,-0.76%,6.96%,30.5%,1.48%,8.86%,-5.65%
O=C(CCc1ccsc1)N1CCC(Cc2ccc(CO)cc2)C1 (configuration not stated),2.19%,4.17%,-0.478%,-3.78%,-6.9%,3.53%,12.5%,-1.24%,3.16%,7.69%,-1.32%
Cc1cn2c(n1)CCC(NC(=O)c1ccc(CS(C)(=O)=O)o1)C2 (configuration not stated),-2.09%,7.89%,0.931%,9.84%,4.13%,0.766%,9.52%,3.27%,3.43%,9.76%,-9.57%
